Compounds without any hit were thinned out: in the full panel of roughly 83,000, 20% have a hit.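 Step 1: grow cells in 96-well plates. Step 2: add test compound at a single concentration. Step 3: incubate 48 h. Step 4: record percent growth.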 A number with no mark means an inactive call. Active and inactive are the calls of the source.

This assay deals with MDA-MB-435 melanoma. As to the kind of experiment: NCI-60 one-dose screen, 48 h (100 = growth as untreated, 0 = no growth, -100 = all killed). The conditions noted are these: 10 µM. On the procedure:
Growth inhibition of the MDA-MB-435 human Melanoma tumor cell line is measured as a screen for anti-cancer activity. Cells are grown in 96 well plates and exposed to the test compound for 48 hours. Compounds are tested at a single concentration, which is 10^-5 M for most compounds. The reported endpoint is percent growth (GI% or GIPRCNT), where numbers from 0 - 100% represent growth inhibition, and numbers from -100% - 0 represent cell death. For example, a value of 40 represents 60% growth inhibition. A value of 0 means no net growth occurred over the course of the experiment. A value of -40 indicates 40% of cells at the beginning of the experiment died by the end of the experiment. A value of -100 means all cells are dead at the end of the experiment.
NCI-60 Human Tumor Cell Lines Screen was performed using the standard one-dose NCI protocol, which is described in more detail at https://dtp.cancer.gov/discovery_development/nci-60/default.htm.
Compounds with GIPRCNT values below 10 were considered active. Activity score was based on GIPRCNT using the following formula: […]
Score is 0 for GIPRCNT values of 100 or above, 50 for GIPRCNT values of 0, and 100 for GIPRCNT values of -100.
As to `O=C(/C=C/c1cccc(Br)c1)c1nc2ccccc2n1Cc1ccc(Br)cc1`, the growth was -31.2% (active). On to `COc1cc(OC)c(/C=C/C(=O)c2nc3ccccc3n2Cc2ccc(F)cc2)c(OC)c1`, for which the growth was 83.5%. The figure for `CCOP(=O)(CC(F)(F)C(F)(F)F)OCC` is 18.4%. The figure for `CC(=C\C(=O)Oc1ccc2c3c1OC1C(O)CCC4(O)C(C2)N(CC2CCC2)CCC314)/C=C1\CCCc2ccccc21` (stereo not given) is 61.8%; for `CC(C)N=C([Se])NC(=O)c1cccs1` it is 37.4%; for `C[C@H]1[C@H](OC(=O)CCC(=O)Nc2cnccn2)O[C@@H]2OC3(C)CC[C@H]4[C@H](C)CC[C@@H]1[C@@]24OO3` it is 16.1%.

Regarding `O=C(NC([Se])=NC1CCCCC1)c1ccc2c(c1)OCO2`, the growth is 86.4%.

Regarding `COc1cc(OC)c(S(=O)(=O)N(CCCl)CCCl)cc1C(=O)/C=C/c1cc(OC)c(OC)c(OC)c1`, the growth is -31.5% (active). With `CC[C@]12C=CCN3CC[C@@]4(c5ccc(OC)cc5N(C)[C@H]4[C@@](O)(C(=O)OC)[C@@H]1OC(=O)CCC[P+](c1ccc(C)cc1)(c1ccc(C)cc1)c1ccc(C)cc1)[C@@H]32`, the growth is -57.5% (active).

As for `CC1=C(CCC=NNC(N)=O)C2=C(C)C3(CC3)[C@@](C)(O)C(=O)C2=C1`, the growth was -96.3% (active).

With `C[C@H]1[C@H](OC(=O)CCC(=O)N(CCCc2cn(-c3ccc([N+](=O)[O-])cc3)nn2)CCNc2ccnc3cc(Cl)ccc23)O[C@@H]2OC3(C)CC[C@H]4[C@H](C)CC[C@@H]1[C@@]24OO3`, the growth was 31.5%. Regarding `CC12OOC(C)(OO1)C2CCC(=O)NCCNc1ccnc2cc(Cl)ccc12` (stereo not given), the growth was 97.7%. For `O=C(/C=C/c1ccc(F)cc1)c1nc2ccccc2n1Cc1ccc(F)cc1` the value was -37.9% (active); for `CC1=C2C(=C[C@@](C)(COP(=O)(Oc3ccccc3)Oc3ccccc3)[C@@H]2O)C(=O)[C@@](C)(O)C12CC2`, -77.1% (active); for `COC(=O)C[C@](O)(CCCC(C)C)C(=O)O[C@H]1C(OC)=C[C@@]23CCCN2CCc2cc4c(cc2[C@@H]13)OCO4`, 1.79% (active).

Regarding `COC(=O)c1ccc(-n2cc(CCCN(CCNc3ccnc4cc(Cl)ccc34)C(=O)CCC(=O)O[C@@H]3O[C@@H]4OC5(C)CC[C@H]6[C@H](C)CC[C@@H]([C@H]3C)[C@@]46OO5)nn2)cc1`, the growth is 22.2%. Take `O=C([Se]C1C=CCCC1)c1ccc(C(=O)[Se]C2C=CCCC2)s1` (stereo not given): the growth is -61.2% (active). The figure for `CC1=C(CCC=O)C2=C(C)C3(CC3)[C@@](C)(O)C(=O)C2=C1` is -88.8% (active). As for `CN(C)CCc1cn(C2CCC2)c2cccc(O)c12`, the growth is 45.9%. For `C#CC[Se]C(=O)c1ccc(C(=O)[Se]CC#C)s1` the value was 95.8%; for `O=C(/C=C/c1ccc(Cl)cc1)c1nc2ccccc2n1Cc1ccc(F)cc1`, 12.1%; for `CC[C@]12C=CCN3CC[C@@]4(c5ccc(OC)cc5N(C)[C@H]4[C@@](O)(C(=O)OC)[C@@H]1OC(=O)CCC[P+](C1CCCCC1)(C1CCCCC1)C1CCCCC1)[C@@H]32`, -80.1% (active). For `O=C(/C=C/c1ccco1)c1nc2ccccc2n1Cc1ccc(Br)cc1` the value was 15.2%; for `COP(=O)(CC(F)(F)C(F)(F)F)OC`, 9.6% (active). For `O=C(/C=C/c1ccccc1)c1nc2ccccc2n1Cc1ccc(Br)cc1` the value was -27.9% (active). For `O=C(/C=C/c1ccccc1)c1nc2ccccc2n1Cc1ccc(F)cc1`, the growth was -29.3% (active). Consider `O=C(/C=C/c1ccc(Cl)cc1Cl)c1nc2ccccc2n1Cc1ccc(F)cc1`, for which the growth was 43.9%. For `C=CCN=C([Se])NC(=O)c1ccc2c(c1)OCO2` the value was 96.6%; for `COc1cc2cc(C(=O)N3C[C@@H](CCl)c4c3cc(OC(=O)N3CCN(C)[C@@H]5CSSC[C@H]53)c3ccccc43)[nH]c2c(OC)c1OC`, -65.9% (active); for `CC(C)N=C([Se])NC(=O)c1ccccc1`, 22.5%. For `CC[C@]12C=CCN3CC[C@@]4(c5ccc(OC)cc5N(C)[C@H]4[C@@](O)(C(=O)OC)[C@@H]1OC(=O)CCCC[P+](c1ccc(OC)cc1)(c1ccc(OC)cc1)c1ccc(OC)cc1)[C@@H]32` the value was -88.5% (active); for `COC(=O)CCn1c(-c2ccc(-n3cc(-c4ccc(O[C@H]5O[C@@H]6OC7(C)CC[C@H]8[C@H](C)CC[C@@H]([C@H]5C)[C@@]68OO7)cc4)nn3)cc2)nc2ccccc21`, 24.5%; for `O=C(/C=C/c1ccc(Cl)cc1)c1nc2ccccc2n1Cc1ccc(Br)cc1`, 54.2%.

With `CC1=C(C=O)C2=C(C)C3(CC3)[C@@](C)(O)C(=O)C2=C1`, the growth was -35.2% (active). For `COc1cc2cc(C(=O)N3C[C@@H](CCl)c4c3cc(OC(=O)N3CCN(C(=O)CCC(=O)N5CCN(C)CC5)[C@@H]5CSSC[C@@H]53)c3ccccc43)[nH]c2c(OC)c1OC`, the growth was 3.09% (active).

With `O=C(/C=C/c1ccccc1Cl)c1nc2ccccc2n1Cc1ccc(F)cc1`, the growth was -46.7% (active). For the compound `CC12OOC(C)(OO1)C2CCC(=O)NCCCNc1ccnc2cc(Cl)ccc12` (stereo not given), the growth is 93.8%.

As to `COC(=O)C[C@](O)(CCC(C)C)C(=O)O[C@@H]1C(OC)=C[C@]23CCCN2CCc2cc4c(cc2[C@H]13)OCO4`, the growth was -84% (active).

As for `COc1ccc(/C=C/C(=O)c2nc3ccccc3n2Cc2ccc(Br)cc2)cc1`, the growth is 61.1%. Take `C#CC[Se]C(=O)c1ccc2n[se]nc2c1`: the growth is 85.9%.

The values are drawn from PubChem BioAssay (NCI).
